The full list was thinned out, with hits kept by preference.
mcGAS RapidFire = inhibitors of mouse cGAS; Q8C6L5; recombinant mouse cGAS, cGAMP by RapidFire MS; inhibition, % at 12.5 µM; 0.18% of 130,000 active; AID 1259397;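 active = inhibition of cGAS enzyme activity at or above 60%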;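 note: enzyme stimulated by 45 bp dsDNA with ATP and GTP substrates; cGAMP share of summed cGAMP plus half ATP and half GTP signals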
Target sequence (Q8C6L5 whole entry, looked up): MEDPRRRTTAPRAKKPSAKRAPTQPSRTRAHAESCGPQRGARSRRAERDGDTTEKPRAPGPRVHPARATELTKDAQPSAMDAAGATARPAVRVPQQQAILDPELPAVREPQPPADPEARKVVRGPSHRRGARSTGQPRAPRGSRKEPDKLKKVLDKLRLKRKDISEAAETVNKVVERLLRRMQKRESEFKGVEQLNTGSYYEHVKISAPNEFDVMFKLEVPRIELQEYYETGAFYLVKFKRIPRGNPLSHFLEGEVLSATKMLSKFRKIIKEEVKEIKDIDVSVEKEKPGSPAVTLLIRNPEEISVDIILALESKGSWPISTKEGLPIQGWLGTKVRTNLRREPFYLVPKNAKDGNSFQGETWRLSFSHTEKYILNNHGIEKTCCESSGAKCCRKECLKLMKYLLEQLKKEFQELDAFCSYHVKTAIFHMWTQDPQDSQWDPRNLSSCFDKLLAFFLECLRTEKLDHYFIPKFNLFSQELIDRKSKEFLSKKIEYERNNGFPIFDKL
An asterisk follows results filed as active; ! = repeats disagree.

SMILES	mcGAS RapidFire
Cc1cccc(N=Cc2nc(-c3cccc4ccccc34)oc2O)c1	88*
COc1ccc(CN(C)Cc2nnc(C(C)C)o2)cc1OC(F)F	81*
CC1(C(=O)NS(=O)(=O)c2ccccc2OC(F)(F)F)CCN1C(=O)CC1CCCCC1 (centres undefined)	-4
Cn1cnc2c1c(=O)n(CC(=O)N1CCN(C(=O)c3cccs3)CC1)c(=O)n2C	1
COc1ccc(Cn2cccc(C)c2=O)c(Cl)c1	-3
OC(CNCc1csc(-c2ccsc2)n1)c1ccc(F)c(F)c1 (centres undefined)	-13
O=C(Nc1cnn(C23CC4CC(CC(C4)C2)C3)c1)c1cc(-c2ccccc2)on1	1
N#Cc1ccccc1NC(=O)c1n[nH]c([N+](=O)[O-])c1Br	70*
CCC1=NN2C(=N)/C(=C/c3cccs3)C(=O)N=C2S1	97*
COc1cc(-c2cccc(CN3CCOCC3)c2)ncn1	-24
O=C(O)CN1C(=O)C(=NN2C(=O)CSC2=S)c2ccccc21	92*
CCn1c(C2CCCNC2)nn(Cc2cc(=O)n3cc(C)sc3n2)c1=O (centres undefined)	-6
NC(=O)n1c(O)c(C(=O)c2cccs2)c2cc(Cl)ccc21	70*
CN(C(=O)c1cc(S(=O)(=O)N(C)C)ccc1Cl)C1CCc2ccccc21 (centres undefined)	-7
Cc1cnc(C)c(-c2ccc(O)cc2)n1	-14
Cc1cc(C)c(CNS(=O)(=O)c2ccc(S(N)(=O)=O)cc2)c(C)c1	-6
COc1ccc(C(=O)N2CCC(Oc3c(C)cccc3C)CC2)c(O)c1	-8
CCc1ccc(CN(C)C(=O)NC(C)c2cccs2)cc1 (centres undefined)	1
O=C(Nc1ncc([N+](=O)[O-])s1)c1cccs1	86*
Cc1ccc(-c2nc(C=Nc3cccc(C)c3)c(O)o2)cc1	-14
CCCc1nn(CC2CCCO2)c(=O)o1 (centres undefined)	-5
O=C(CN1C(=O)CCC1=O)Nc1ccc2c(c1)C(=O)N1CCCCC1CCO2 (centres undefined)	-6
CCOC(=O)Cn1nc(C)c(C)c(C#N)c1=O	-7
N#CC1C(=N)SC(=N)C(C#N)C1c1ccc([N+](=O)[O-])cc1 (centres undefined)	62*
CN(C)c1cccc(C(=O)Nc2cc(C(F)(F)F)ccc2-n2ccnc2)c1	3
SMILES	mcGAS RapidFire
COc1ccnc(Cn2nc(C3CCNCC3)n(-c3ccccc3)c2=O)c1	5
CC(C)Cc1cc(-c2nn3c(-c4cnccn4)nnc3s2)n[nH]1	88*
Cc1c(Cl)c([N+](=O)[O-])nn1CC(=O)N(C)C1CCCCC1	11
O=S(=O)(c1ccccc1)N1CCN(Cc2cnc(-c3ccccn3)nc2)CC1	9
N=C1/C(=C/c2cccs2)C(=O)N=C2SC(Cc3ccccc3)=NN12	-11
CCc1nnc(NC(=O)C2(c3ccccc3)CCC2)s1	-5
Cc1noc(C)c1C1CCCN1CCn1c(=O)oc2ccccc21 (centres undefined)	2
O=c1c(-c2ccc(O)cc2)coc2cc(O)ccc12	-4
N=C1/C(=C/c2cccs2)C(=O)N=C2SC(c3ccccc3)=NN12	45
CCCCCCCCCCCC[N+](C)(C)CCOc1ccccc1	9
O=C(COc1ccc(Cl)c2ccccc12)NCC(F)(F)F	-7
CCN(CC)C(=S)SSC(=S)N(CC)CC	76*!
CC1Sc2ccccc2N(Cc2ccc(F)c(Cl)c2)C1=O (centres undefined)	24
COC(=O)c1cccc(NS(=O)(=O)c2ccc(C)s2)c1	-4
COc1ccccc1OC(C)(C)C(=O)N1CCN(C)C(C(=O)O)C1 (centres undefined)	82*!
CCC(C)NC(=O)CN1CCN(C(=O)Nc2cccc(C)c2C#N)CC1 (centres undefined)	4
NC(=O)COc1ccc(C(=O)NNC(=O)CN2c3cccc4cccc(c34)S2(=O)=O)cc1	-2
O=C(Cn1cnc(-c2ccccc2)cc1=O)N1CCOCC1	-4
O=C1Nc2ccc(Br)cc2/C1=c1/sc2n(c1=O)CCN=2	81*
NC(=O)c1c(NC(=O)CN2CCOCC2)sc2c1CCC2	-8
NC(=O)c1c(NC(=O)CSCC(=O)O)sc2c1CCCC2	-3
COC(=O)Oc1cc2oc(=O)sc2cc1Br	2
Cn1ncc2c(N[C@H]3COC[C@@H]3N3CCCCC3)nc(-c3cccnc3)nc21	0
Cc1cc2n(c1)CCn1c(C)ccc1-2	-2
CCOC(=O)c1c(NC(=O)c2cc3ccccc3o2)sc(C(N)=O)c1C	-5
SMILES	mcGAS RapidFire
O=S1OC(c2ccccc2)(c2ccccc2)c2ccccc21 (centres undefined)	1
S=c1[nH]nc2c3cnn(-c4ccccc4)c3ncn12	-3
CN(C)c1nc2nonc2nc1NC1CCC1	-4
O=c1c2ccccc2nc2n1CCS2	-12
Cc1ccc(Cl)cc1N=Cc1nc(-c2ccc(Cl)cc2)oc1O	-19
CCc1sc(-c2nnc(CN3CCNC(=O)C3)o2)cc1C	-3
N#CCc1cccc(C(=O)NS(=O)(=O)c2cccc(Cl)c2)c1	-12
Cc1cc(O)c(C2=Nc3cc(C(F)(F)F)ccc3SC(c3ccc(O)c([N+](=O)[O-])c3)C2)c(=O)o1 (centres undefined)	67*
O=C(CCl)Nc1nc(-c2c[nH]c3ccccc23)cs1	72*
O=c1oc2c(O)c(O)cc3c(=O)oc4c(O)c(O)cc1c4c23	93*
COc1cc(CSc2nnnn2C2CC2)c(OC)cc1Br	-12
Cc1ccc(O)c(S(=O)(=O)N2CCCc3cc(F)c(F)cc32)c1	-14
CCN(CC)CCNC(=O)c1cnc(C(C)(C)C)s1	-20
O=c1/c(=C/c2cccc([N+](=O)[O-])c2)sc2nc3cc(Br)cnc3n12	28
OCC(O)Cn1cc(-c2ccc3c(c2)Cc2ccccc2-3)nn1 (centres undefined)	6
CC(=O)NC1CCCN(c2ncnc3ccc(F)cc23)C1 (centres undefined)	-11
Cc1ccc2c(c1)c(CNC(=O)c1ccccc1C1CCNC1)nn2C (centres undefined)	-19
COc1cc(C)c2c(c1C=O)Oc1c(c(C)c(O)c3c1C(O)OC3=O)OC2=O (centres undefined)	34

Screening data from PubChem.
